Among the data in PubChem BioAssay AID743463 (Broad Institute, 2014) are outcome values, retold here.

This experiment is described as follows: suppressors of forskolin-stimulated G6PC mRNA, dose response, PGC-1a acetylation activator project, cell-based, hepatocytes, RT-qPCR, cherry-picked samples (AID 743463).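 Further: G6PC expression relative to GAPDH housekeeping gene as delta delta Ct.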 As to conditions: primary mouse hepatocytes; series mostly up to 26 µM.

This is one part of the list. Results filed as inconclusive are left out. Activity calls are given as the source filed them.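 How the source made its calls: active means dose curves showing G6PC suppression whose half-maximal dose is at most twice the top valid dose; inconclusive means flat curves with moderate negative activity, or unreliable fits; inactive means the rest.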

For `O=C(NCCC1CCCCN1S(=O)(=O)c1cccs1)C(=O)Nc1ccc(F)cc1F` (stereo not given), the call was inactive.

Turning to `Cc1ccc(OCC(=O)NCCCNC(=O)c2cccnc2)cc1C`, the call was inactive.

Regarding `CCOC(=O)c1c(-c2ccc(C)cc2C)csc1NC(=O)CSc1nnnn1C`, the result was inactive.

With `Cc1ccc(S(=O)(=O)Nc2ccc3c(c2)C(=O)N([C@@H](C)CO)C[C@@H](C)[C@H](CN(C)C(=O)Nc2cccc4ccccc24)OCCCC[C@H](C)O3)cc1`, the outcome was inactive.

Consider `COc1ccc(-n2nnnc2CNC(=O)c2ccc3ccccc3c2)cc1`, for which the outcome was inactive.

Regarding `Cc1cc(C(=O)NNS(=O)(=O)c2ccccc2C(F)(F)F)nn1C(C)(C)C`, the call was inactive.

Turning to `O=S(=O)(NCc1ccccc1Br)c1ccccc1Br`, the result was inactive.

For the compound `CCOc1ccccc1CN1CCN(C2CCC2)CC1CCO` (stereo not given), the outcome was inactive.

For the compound `CC(C)CCNc1nc(N2CCCC2)c2c(c1C#N)CCN(C)C2`, the outcome was inactive.

As for `CCCCC(=O)Nc1ccc(C(=O)NCCCn2ccnc2)cc1`, the compound was called inactive.

Turning to `CCOC(=O)c1c(NC(=O)CSc2cn(CC)c3ccccc23)sc2c1CCC2`, the result was inactive.

As for `Cc1cc(C)c2c(-n3cccc3)c(C(=O)NNS(=O)(=O)c3ccc(F)cc3)sc2n1`, the outcome was inactive.

Take `O=C(NCc1ccccc1)C(c1ccccc1)N(C(=O)c1csnn1)c1ccc(F)cc1` (stereo not given): the outcome was inactive.

As for `CCC(C)(C)n1nnnc1C(c1ccccc1OC)N1CCSCC1` (stereo not given), the compound was classed as inactive.

As for `COc1ccc(Nc2nnc(C)c3ccccc23)cc1`, the outcome was inactive.
